Drawing on ChEMBL document CHEMBL1157539, “Thousands of chemical starting points for antimalarial lead identification” (Nature, 2010), this text covers Inhibition for 22 compounds.

Common to all, as to format: functional
The test system of assay [1] is Plasmodium falciparum. The experiment in a line: GSK_TCMDC: Inhibition of Plasmodium falciparum 3D7 in whole red blood cells, using parasite LDH activity as an index of growth. Test compounds present at 2uM.
The subject of assay [2] is Plasmodium falciparum. The experiment in a line: GSK_TCMDC: Inhibition of Plasmodium falciparum Dd2 in whole red blood cells, using parasite LDH activity as an index of growth. Test compounds present at 2uM.
For a further assay, the system named is HepG2. The experiment in a line: GSK_TCMDC: Percent inhibition of human HepG2 cell line. Test compounds present at 10uM.

One may read the Inhibition as the percentage by which the read-out fell short of the control. The low end stands for a weak effect, the high end for a strong effect. Consider `COc1ccc2nccc([C@@H](O)CN3CCC(NCc4cc5ccc(Cl)cc5[nH]4)CC3)c2c1.O=C(O)C(=O)O`, for which the figures for the Inhibition in the assay with Plasmodium falciparum [1], in the assay with Plasmodium falciparum [2] and with HepG2 were 99%, 61% and 30%, respectively.

For the compound `COc1cc(NC(=O)c2cccc([N+](=O)[O-])c2)cc(S(=O)(=O)c2ccc(Cl)cc2)c1`, the Inhibition in the assay with Plasmodium falciparum [1] amounted to 88%; in the assay on Plasmodium falciparum [2], 23%; with HepG2 it was 0%.

On to `CC1CN(c2ccc(NC(=O)c3ccc(F)cc3)cc2)CCN1Cc1cccc(F)c1.O=C(O)C(F)(F)F` (stereo unspecified), for which the values for the Inhibition in the assay with Plasmodium falciparum [1], in the assay on Plasmodium falciparum [2] and in the assay with HepG2 were 81%, 76% and 11%, respectively.

With `COc1cc(CN=C(S)NN=C(C)c2ccccn2)cc(OC)c1OC`, the results for the Inhibition in the assay on Plasmodium falciparum [1], with Plasmodium falciparum [2] and in the assay on HepG2 were 99%, 92% and 45%, respectively.

For the compound `CN(c1ccc(NC(=O)Nc2cc(C(F)(F)F)ccc2F)cc1)c1ccnc(NCCN2CCCC2)n1.O=C(O)C(F)(F)F`, the values for the Inhibition in the assay on Plasmodium falciparum [1], in the assay with Plasmodium falciparum [2] and with HepG2 were 93%, 1% and 94%, respectively.

For `Cc1c(OC(C)C)nc2ccccc2c1C(=O)N[C@H](c1cccc(F)c1)C1CC1`, the figures for the Inhibition with Plasmodium falciparum [1], in the assay with Plasmodium falciparum [2] and in the assay on HepG2 were 83%, 34% and 6%, respectively.

Regarding `CN(C)CCC(O)C=C(c1ccc(Cl)cc1)c1ccc(Cl)cc1` (stereo unspecified), the Inhibition in the assay on Plasmodium falciparum [1] is 93%; in the assay with Plasmodium falciparum [2], 85%; with HepG2, 33%.

On to `CN1Cc2ccc(NS(=O)(=O)c3ccc(-c4ccoc4)cc3)cc2C1.Cl`, for which the Inhibition with Plasmodium falciparum [1] is on record as 97%; in the assay with Plasmodium falciparum [2] it was 2%; in the assay with HepG2, 0%.

Take `Cc1sc(CNCCCNc2cc(=O)c3ccccc3[nH]2)c(I)c1C.Cl`: the figures for the Inhibition in the assay on Plasmodium falciparum [1], with Plasmodium falciparum [2] and in the assay with HepG2 were 94%, 48% and 0%, respectively.

Regarding `Cc1noc(C)c1S(=O)(=O)N(C)Cc1ccc(-c2ccc(Cl)cc2)o1`, the figures for the Inhibition with Plasmodium falciparum [1], with Plasmodium falciparum [2] and in the assay on HepG2 were 100%, 100% and 10%, respectively.

Take `CC(=O)Nc1ccc(OCCN(Cc2ccccc2OC(F)(F)F)c2ccc(C(F)(F)F)c(C#N)c2)c(Cl)c1`: the Inhibition was 96% in the assay with Plasmodium falciparum [1], 96% with Plasmodium falciparum [2] and 8% in the assay on HepG2.

As to `CC1CN(c2ccc(NC(=O)c3ccsc3)cc2C(=O)N2CCN(Cc3ccc(C(C)(C)C)cc3)CC2)CC(C)O1` (stereo unspecified), the results for the Inhibition in the assay with Plasmodium falciparum [1], in the assay with Plasmodium falciparum [2] and with HepG2 were 90%, 80% and 12%, respectively.

For `C=CCC(CC=C)N1C(=O)C(c2ccccc2)(c2ccccc2)N=C1N.O=CO`, the Inhibition is reported as 98% with Plasmodium falciparum [1], 97% with Plasmodium falciparum [2] and 35% in the assay on HepG2.

Turning to `COc1cc(Cl)c(C)cc1-n1cc(C(=O)c2cc(Br)ccc2O)cc(C#N)c1=O`, the Inhibition was found to be 95% in the assay with Plasmodium falciparum [1], 35% in the assay on Plasmodium falciparum [2] and 3% with HepG2.

Take `O=c1cc(NCCCNCc2cc(F)cc(C(F)(F)F)c2)[nH]c2ccccc12`: the Inhibition is on record as 92% in the assay on Plasmodium falciparum [1], 15% with Plasmodium falciparum [2] and 0% in the assay with HepG2.

Turning to `CC(C)[C@H](NC(=O)c1c(CN2CCC(N3CCCCC3)CC2)c(-c2ccccc2)nc2cc(O)ccc12)c1ccccc1`, the Inhibition is 100% in the assay on Plasmodium falciparum [1], 73% in the assay with Plasmodium falciparum [2] and 10% with HepG2.

For `COc1cc2c(cc1S(=O)(=O)c1ccc(OCc3ccc(Cl)cc3)cc1)CCN(Cc1ccc(NC(C)=O)s1)CC2`, the Inhibition turned out to be 89% in the assay on Plasmodium falciparum [1], 0% in the assay on Plasmodium falciparum [2] and 3% in the assay with HepG2.

Consider `CC(C)c1ccc(NC(=O)c2ccc(C(=O)NC3CCN(CC4CCCCC4)C3)cc2)cc1.O=C(O)C(F)(F)F` (stereo unspecified), for which the Inhibition came out at 93% in the assay on Plasmodium falciparum [1], 26% with Plasmodium falciparum [2] and 35% in the assay on HepG2.

As for `O=C(Nc1ccc(Cn2nc(Cl)c(N3CCNCC3)cc2=O)cc1)Nc1ccc(-c2ccccc2)cc1.O=C(O)C(F)(F)F`, the Inhibition is given as 97% in the assay with Plasmodium falciparum [1], 49% with Plasmodium falciparum [2] and 99% in the assay on HepG2.

As for `N=C(N)Nc1nc(-c2cccc(NC(=O)CCCCCCCON3C(N)=NC(N)=NC34CCCCC4)c2)cs1`, the Inhibition in the assay with Plasmodium falciparum [1] is 96%; in the assay with Plasmodium falciparum [2], 89%; in the assay with HepG2, 1%.

As to `O=C(NCc1cccc(F)c1)Nc1cccc(-c2ccc(-c3nc4cc(C(F)(F)F)ccc4[nH]3)cc2)c1`, the figures for the Inhibition in the assay with Plasmodium falciparum [1], in the assay with Plasmodium falciparum [2] and in the assay on HepG2 were 98%, 20% and 50%, respectively.

For `O=C(Nc1cccc(-c2ccc(-c3nc4ccccc4[nH]3)cc2)c1)c1cccnc1`, the Inhibition stood at 100% with Plasmodium falciparum [1], 1% in the assay with Plasmodium falciparum [2] and 18% in the assay on HepG2.
